D1 agonist: Allosteric Agonists of the Human D1 Dopamine Receptor: qHTS; activation, % at 2 µM; HEK293 T-REx D1 cells, calcium flux, agonist mode; D(1A) dopamine receptor (Homo sapiens), P21728; 360,000 tested, 1% active; in the data active means activation above about 30%; further: 0% is about no effect
Target sequence (P21728 whole entry, looked up): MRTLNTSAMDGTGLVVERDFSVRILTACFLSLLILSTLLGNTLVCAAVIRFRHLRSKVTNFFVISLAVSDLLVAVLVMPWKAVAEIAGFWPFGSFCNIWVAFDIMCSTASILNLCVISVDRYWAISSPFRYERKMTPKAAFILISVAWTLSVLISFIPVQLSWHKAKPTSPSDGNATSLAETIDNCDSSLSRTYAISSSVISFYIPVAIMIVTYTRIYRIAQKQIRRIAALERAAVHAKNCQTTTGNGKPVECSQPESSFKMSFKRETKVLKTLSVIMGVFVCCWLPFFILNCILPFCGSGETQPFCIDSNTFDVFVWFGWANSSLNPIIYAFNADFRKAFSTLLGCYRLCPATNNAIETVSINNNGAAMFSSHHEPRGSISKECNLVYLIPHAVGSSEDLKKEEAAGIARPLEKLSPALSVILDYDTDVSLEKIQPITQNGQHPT
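Agonism was scored from calcium flux recorded over 180 s (1 read/s) after pintool compound addition, following a 10-cycle baseline. Cells were inducible force-coupled HEK293 TREx D1, plated overnight at 30 C and loaded with no-wash calcium dye.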
D1 antagonist: Antagonist of Human D 1 Dopamine Receptor: qHTS | 360,000 tested, 3.2% active | activity change, negative = inhibition, % at 10 µM | HEK293 TREx D1 cells, calcium flux, dopamine EC80; active compounds read low | AID 504652, 2011 | D(1A) dopamine receptor (Homo sapiens), P21728; in the data active means activity change below about -30%; further: on the % scale 0 is the no-effect control and ±100 the full control effect
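Tetracycline-induced HEK293 Trex D1 cells, force-coupled to calcium, dye-loaded; compounds added and read 180 s, then EC80 dopamine added and calcium flux tracked kinetically another 180 s.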
D3 ag: qHTS of D3 Dopamine Receptor Agonist: qHTS. 410,000 tested, 0.58% active. D3R DiscoveRx beta-arrestin cells, luminescence, 90 min. AID 652048, 2013. max activation, %; in the data active means max activation above about 30%; further: 0% is about no effect
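Agonist-mode cell screen: cells plated at 1500/well and incubated overnight at 37 °C, then exposed to library compounds for 90 min at 37 °C. Detection reagent was added for 30–60 min at room temperature, and luminescence was read.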
DRD3 antagonist: qHTS of D3 Dopamine Receptor Antagonist: qHTS; 360,000 tested, 2.5% active; max response, negative = inhibition, %; D(3) dopamine receptor (Homo sapiens), P35462; D3R cells, DiscoveRx beta-arrestin luminescence, antagonist mode; active compounds read low; in the data active means max response below about -50%; inconclusive means no clear call, values can overlap the other calls; further: on the % scale 0 is the no-effect control and ±100 the full control effect
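Cells plated overnight at 1500 cells/well, then exposed to library compounds with dopamine controls for 90 minutes at 37 degrees C. DiscoveRx reagent added for 30–60 minutes at room temperature; luminescence read, quantitative HTS format.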
D1 PAM: Potentiators of Human D1 Dopamine Receptor: qHTS; potentiation, % at 10 µM; 360,000 tested, 0.036% active; HEK293 TREx D1 cells, calcium flux, dopamine EC20 potentiation; D(1A) dopamine receptor (Homo sapiens), P21728; AID 504651, 2011; in the data active means potentiation above about 30%; further: 0% is about no effect
Active calls of the source: *; ? = inconclusive; . = no result shown. Shown are actives, neighbours in structure and some others; about 6.1% of the full set was active somewhere.

SMILES | D1 agonist | D1 antagonist | D3 ag | DRD3 antagonist | D1 PAM
O=P(Nc1cccc(Cl)c1)(Oc1ccccc1)Oc1ccccc1 | 0 | . | 32* | 21 | 2
Nc1c2c(nc3sc4c(c13)CCCCC4)CCCC2 | 20 | -42* | 2 | 2 | -12
CC(C)CCn1c(N)c(C(=O)OCC2CCCO2)c2nc3ccccc3nc21 (stereo not given) | 0 | -36* | 0 | 18 | -3
O=c1[nH]c(O)c(N=Nc2ccc3c(c2)OCCO3)c(=O)[nH]1 | 1 | 38 | -10 | -22 | -1
CC(NCc1ccccc1Cl)C(O)c1ccccc1 (stereo not given) | 1 | -1 | -22 | ? | 3
COc1ccccc1NC(=O)N(Cc1ccc2c(c1)OCO2)C1CCN(Cc2ccccc2)CC1 | 4 | -2 | -34 | . | -3
N/C(=N\N=C\c1ccc(O)cc1O)N[N+](=O)[O-] | 0 | 4 | -4 | -64* | 1
CCOC(=O)C(NC(=O)C(Cc1ccc(N(CCCl)CCCl)cc1)NC(C)=O)C(C)C (stereo not given) | 2 | -3 | 0 | -9 | 0
CSc1ccc(CN2CCN(C(=O)COc3ccc(C)cc3)CC2)cc1 | 5 | 0 | -8 | ? | -8
CCOc1ccc(CN(CCc2ccc3c(c2)OCO3)Cc2ccc(CC)cc2)cc1 | 3 | 4 | -46 | . | -1
Cc1[nH]c2ccccc2c1CCCNC1CCCCC1 | 37* | -2 | -29 | ? | -3
Nc1cc(Cl)c2nonc2c1[N+](=O)[O-] | 1 | -32* | -15 | -58* | 0
COc1ccc(CN2CCN(c3ccccc3F)CC2)cc1O | 2 | -10 | 9 | -70* | -5
CCc1ccc(CNCCc2ccc(F)cc2)cc1 | 62* | -11 | -8 | -14 | -7
CCOC(=O)c1cncn1[C@H](C)c1ccccc1 | -1 | 3 | . | . | -1
CCOC(=O)C(O)(c1ccc(NC(=O)Oc2ccccc2)cc1)C(F)(F)F (stereo not given) | 0 | -23 | -10 | ? | 1
CCN(CC)c1ccc(N=Cc2c(O)n(-c3ccccc3C)c(=O)[nH]c2=O)cc1 | 31* | -8 | -16 | -13 | -3
CCCCCCCCCC(CC)c1ccc(S(=O)(=O)O)cc1 (stereo not given) | . | . | -13 | . | .
Cc1ccc(-n2c(/C=C/c3cccs3)nc3ccccc3c2=O)cc1C | 2 | -6 | 4 | . | 2
CC(N)Cc1ccc2c(c1)OCO2 (stereo not given) | . | . | -5 | . | .
COc1cccc(C2SCC(=O)Nc3c2c(C)nn3-c2ccc(C)c(Cl)c2)c1OC (stereo not given) | 0 | -6 | -25 | . | -3
Fc1ccccc1CN1CCN(c2ccc(Cl)cc2)CC1 | 3 | 16 | -17 | ? | -6
CCOc1ccc(CN(CCc2ccc3c(c2)OCO3)Cc2cccc(C)c2)cc1 | 1 | 13 | -16 | . | 3
COC(=O)C1=C(c2ccccc2OCc2ccccc2)C[C@@H]2CC[C@H]1N2C(=O)NCCc1ccc(F)cc1 | 3 | -39* | -20 | -29 | -6
C[C@]12CC[C@@H]3c4ccc(OC(=O)N(CCCl)CCCl)cc4CC[C@H]3[C@@H]1CC[C@@H]2OP(=O)(O)O | . | . | -8 | . | .
SMILES | D1 agonist | D1 antagonist | D3 ag | DRD3 antagonist | D1 PAM
CC(C(=O)c1cn(C)c2ccccc12)c1ccccc1 (stereo not given) | 0 | 4 | 20 | -70* | -2
CCN1CCN(Cc2cc(Br)cc(OC)c2O)CC1 | 2 | -1 | -38 | -53* | -5
Cc1cccc(OCC(=O)N2CCN(Cc3ccncc3)CC2)c1 | 1 | 0 | -6 | -77* | -3
CC1(C)CN=C(Nc2ccc(F)c(F)c2)S1 | 20 | -8 | -1 | 12 | .
CNCC(=O)c1ccc(O)c(O)c1 | . | . | 61* | . | .
COC(=O)c1ccc(N2C(=O)CC(N3CCC(n4c(=O)[nH]c5ccccc54)CC3)C2=O)cc1 (stereo not given) | 3 | -20 | -1 | -21 | -4
Nc1ccc2nonc2c1[N+](=O)[O-] | 92* | -12 | 0 | -1 | 2
Cc1ccccc1CN1CCN(C(=O)Cc2ccccc2)CC1 | 4 | 20 | -11 | -28 | 3
O=C1C=C2C=C[C@@H]3C[C@@]2(O1)[C@H]1CCCCN31 | . | . | -16 | . | .
Fc1ccc(CNC2CN3CCC2CC3)cc1 (stereo not given) | 15 | 9 | 0 | -18 | -8
Nc1ccc(N2CCN(Cc3ccccc3Cl)CC2)c(Cl)c1 | 8 | -8 | -19 | -57* | -3
c1cc2c(c(NC3=NCCN3)c1)CCCC2 | . | . | -4 | . | .
CCCCc1ccc2[nH]cc(CCN)c2c1 | 90* | 5 | 65* | -1 | 2
CC(C)N1CCN(Cc2ccccc2C(F)(F)F)CC1CCO (stereo not given) | 1 | 5 | -11 | -53* | -4
COc1ccc2c3c1O[C@H]1[C@H](O)CC[C@H]4[C@@H](C2)N(C)CC[C@@]341 | . | . | 5 | . | .
c1cncc(CNC2=NCCCCC2)c1 | 3 | -47* | -3 | -11 | -1
COc1ccc(CN2Cc3cnnn3-c3ccccc3C2C#N)cc1 (stereo not given) | . | . | -34 | -78* | .
Clc1cccc(N2CCNCC2)c1Cl | 9 | -18 | 7 | -56* | -9
CN(CCOc1ccc(C=C2C(=O)NC(=O)NC2=O)cc1)c1ccccn1 | 6 | 25 | -1 | ? | -3
Cc1cccc(CN2CCN(c3ccc(Cl)cc3)CC2)c1 | 2 | -5 | 3 | -95* | -6
COC(=O)C(O)(c1ccc(NC(=S)NC(=O)c2ccc(Cl)cc2Cl)cc1)C(F)(F)F (stereo not given) | 31* | -32* | -6 | ? | -8
Clc1ccccc1CN1CCN(c2cccc3[nH]ccc23)CC1 | 0 | -48* | -9 | -80* | -3
O=C(COc1ccccc1)N1CCN(CC(O)COc2ccccc2)CC1 (stereo not given) | 1 | 13 | -13 | -74* | 3
COCC(C)N(C(=O)CCl)c1c(C)csc1C (stereo not given) | . | . | 8 | . | .
Cn1sc(Cl)cc1=O | . | . | 7 | . | .
SMILES | D1 agonist | D1 antagonist | D3 ag | DRD3 antagonist | D1 PAM
NCCc1c[nH]c2ccc(F)cc12 | 1 | -30* | . | . | -3
O=C(Cc1ccccc1)N1CCN(CCCc2ccccc2)CC1 | 6 | 6 | -7 | -12 | 1
Oc1ccc2c3c1O[C@H]1[C@@H](O)C=C[C@H]4[C@@H](C2)NCC[C@@]341 | . | . | -12 | . | .
CCN(CC)CCNCC(=O)Nc1ccc(Cl)cc1C(=O)c1ccccc1 | 1 | -38* | 1 | -56* | -4
CCCC1(CCC)C(=O)NC(=Nc2ccc(C)cc2)NC1=O | 7 | 5 | . | . | 0
NCCc1ccc(OCc2ccccc2)c(OCc2ccccc2)c1 | 34* | 11 | 1 | 4 | -2
COc1cccc(CN2CC=C(c3ccc(F)cc3)CC2)c1 | 0 | -3 | -26 | -77* | -6
COc1ccccc1-n1c(/C=C/c2ccc(O)cc2)nc2ccccc2c1=O | 2 | -30* | 2 | 8 | 0
